Sampled rows, rich in hits. Any-hit rate of the full collection: about 18%.
LDHA block: blocks human lactate dehydrogenase A; P00338; purified LDHA, NADH/diaphorase-resazurin fluorescence; stronger effect = lower value; activity change, % (values are at about 110 or 230 µM); hit rate 0.15% among 480,000; AID 1347041; in the data active = activity change below about -30%; inconclusive = mostly about -25% to -30%
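Human LDH5 at 2 nM final in Tris HCl pH 7.4 with 0.06 mM NADH and 0.2 mM pyruvate, reacted 5 minutes at room temperature. Remaining NADH coupled via diaphorase/resazurin; resorufin fluorescence read at 0 and 20 minutes, normalized to enzyme-free and DMSO wells.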
DT40 TDP1 no CPT: qHTS for Inhibitors of human tyrosyl-DNA phosphodiesterase 1 (TDP1): qHTS in cells in absence of CPT. hit rate 15% among 420,000. Potency, µM (top dose mostly 46.2 µM), hits mostly inhibitors. AID 686978, 2013. DT40 Tdp1-/- hTDP1 cells, no CPT, ATP luminescence, 48 h; also: nearly all actives have a fitted effect of over 55% in size
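Growth kinetics read by CellTiter-Glo luminescence after ≥48 hr at 37 °C. Cells: DT40 Tdp1-/- stably carrying human TDP1, 400 per well, compound exposure in the absence of CPT (DMSO vehicle).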
TDP1 cell CPT: DT40-hTDP1 cell growth loss with CPT | chicken DT40 Tdp1-/-;hTDP1 cells + 20 nM CPT, ATP luminescence, 48 h | Potency, µM (doses to about 46.2 µM), most hits filed as inhibitors | hit rate 12% among 420,000 | AID 686979; also: nearly all actives have a fitted effect of over 55% in size
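Cell growth measured by CellTiter-Glo luminescence after a minimum 48 h, 37 C compound exposure with 20 nM CPT in Tdp1-knockout DT40 cells stably expressing hTDP1, seeded 400/well; qHTS titration format.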
Gal4-VP16 FLuc: counter-screen for ROR gamma inhibitors: Gal4-VP16 reporter; Drosophila S2 Gal4-VP16 UAS-luciferase, luminescence, 20 h; Potency, µM (highest dose often 53.6 µM), hits mostly inhibitors; hit rate 3.5% among 310,000;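 also: Gal4-VP16 expression switched on by copper sulfate through the metallothionein promoter; nearly all actives have a fitted effect of over 50% in size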
IL-1B inflam inh: inhibitors of inflammasome signaling (IL-1 beta secretion). THP-1 LPS/ATP IL-1B secretion, AlphaLISA, 16 h; stronger effect = lower value. activity change, % at 57.5 µM. hit rate 4.7% among 360,000. AID 743279; in the data active = activity change below about -50%; inconclusive = mostly about -30% to -49%
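THP-1 cells pretreated 1 hr with compounds (up to 57.5 uM final), then stimulated with LPS (250 ng/mL final) plus ATP (1.25 mM final); secreted IL-1B measured by AlphaLISA after 16 hr, decreased signal indicating inhibition.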
RORgamma inh: blocks mouse ROR gamma transcriptional activity | Drosophila S2 Gal4-RORgamma UAS-luciferase reporter, 20 h | hit rate 5.4% among 310,000 | P51450 | Potency, µM (doses to about 53.6 µM), usual class: inhibitors; also: nearly all actives have a fitted effect of over 60% in size
Target sequence (P51450 whole entry, looked up, the tested form may be a part): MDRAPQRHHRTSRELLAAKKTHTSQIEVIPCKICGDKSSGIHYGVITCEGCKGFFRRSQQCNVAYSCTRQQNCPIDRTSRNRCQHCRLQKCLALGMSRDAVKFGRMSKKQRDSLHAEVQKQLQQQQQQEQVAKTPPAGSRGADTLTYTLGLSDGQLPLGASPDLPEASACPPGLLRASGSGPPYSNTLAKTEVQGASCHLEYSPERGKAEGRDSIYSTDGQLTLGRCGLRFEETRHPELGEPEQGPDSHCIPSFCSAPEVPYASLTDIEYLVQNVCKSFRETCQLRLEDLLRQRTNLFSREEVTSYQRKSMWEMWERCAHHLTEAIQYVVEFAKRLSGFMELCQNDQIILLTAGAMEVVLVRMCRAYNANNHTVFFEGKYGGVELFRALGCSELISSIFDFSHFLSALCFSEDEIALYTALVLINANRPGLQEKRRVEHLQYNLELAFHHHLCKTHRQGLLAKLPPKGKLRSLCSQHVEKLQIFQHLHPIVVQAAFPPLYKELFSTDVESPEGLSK
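Drosophila Schneider cells stably carrying a metallothionein-driven Gal4 DBD–ROR gamma fusion and a UAS-Photinus luciferase reporter were exposed to compound for 1 hr, then induced with copper sulfate (700 uM final) for 20 hr at ambient temperature before luminescence reading.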
A number is an active result; n = inactive; u = inconclusive; x = no result shown; [ ] = dose if it differs, or a comment. Unless noted, calls follow the shape of the dose curve; as a rule, active = well fitted curve in the direction sought with a large enough effect; inconclusive = small, poorly fitted or top-dose-only effect, or another doubt; inactive = no such curve, though single readings can be large; an effect the other way counts as inactive or inconclusive.

SMILES | LDHA block | DT40 TDP1 no CPT | TDP1 cell CPT | Gal4-VP16 FLuc | IL-1B inflam inh | RORgamma inh
Cc1cccc(Cn2ccc(NC(=O)c3ccc4c(c3)OCO4)n2)c1 | n | n | n | n | -52.5 | n
CCCOC(=O)COc1ccc2c(=O)c(Oc3ccccc3Br)coc2c1 | n | x | x | x | x | x
Cc1ccccc1NC(=O)/C(=C/c1ccccc1)c1ccccc1 | n | 11.6µM | 20.6µM | n | n | u
O=C(c1ccc(-c2ccc(Cl)cc2)o1)N1CCN(S(=O)(=O)c2cccs2)CC1 | n | u | u | x | n | x
C=CCNC(=O)c1nn(Cc2ccccc2)c(=O)c2ccccc12 | n | x | x | x | x | x
Cc1nnc(N/N=C/c2c[nH]c3ccccc23)[nH]c1=O | n | n | u | n | n | n
Cc1nn(Cc2ccccc2Cl)c(C)c1NC(=O)c1ccn(C)n1 | n | 11.6µM | 8.2µM | n | n | n
CCC1CCCCN1C(=O)Cn1c(=O)n(Cc2ccc3c(c2)OCO3)c(=O)c2sccc21 (configuration not stated) | n | x | x | x | x | x
COc1ccc(O)c(-c2cc(-c3cccc(Br)c3)n[nH]2)c1 | n | 16µM | u | u | n | u
Cc1cccc(C2CC3(CC(C)(C)NC(=S)N3)Oc3cc(O)ccc32)c1 (configuration not stated) | n | 13µM | 21µM | n | -73 | 10µM
CC1C/C(=N\NC(N)=S)c2cc(Cl)ccc2S1 (configuration not stated) | n | u | n | 2µM | n | 0.631µM
CCN(C[C@H]1N[C@@](Cc2ccccc2)(C(=O)OC)[C@H]2C(=O)N(Cc3ccccc3)C(=O)[C@@H]12)S(=O)(=O)c1ccc(C(C)(C)C)cc1 | n | 16µM | u | x | n | x
Cc1cccc(N2C(=O)N3[C@H](c4ccc(Br)cc4)[C@@H]4C(=O)N(C(C)(C)C)C(=O)[C@@H]4[C@]3(C)C2=O)c1 | n | u | 18.4µM | n | n | n
Cc1ccc(C(=O)CSc2nnc(-c3ccc4[nH]c(C)c(C)c4c3)o2)cc1C | n | 25.9µM | u | n | n | n
CC(C)NC(=O)[C@]1(C)CCC[C@@]2(C)C3CC[C@@]4(C)C[C@]3(CCC21)CC4=O (some centres not stated) | n | n | u | x | n | x
O=c1oc2ccccc2c(Sc2ccccc2)c1Sc1ccccc1 | n | x | x | x | x | x
CCn1cc(C(=O)NCc2ccccn2)c(=O)c2cc(F)c(N3CCN(C)CC3)cc21 | n | n | n | n | n | n
COc1ccc2[nH]c3c(c2c1)CCN1C(=O)N([C@@H](C)C(=O)NC2CCCC2)C(=O)[C@]31C | n | u | 11.6µM | n | n | n
COc1ccc2nc(SC3CC(=O)N(c4ccc(C)c(C)c4)C3=O)nc(C)c2c1 (configuration not stated) | n | x | x | x | x | x
CCc1cccc2c(C(=O)C(NC(C)CC)c3ccccc3)c[nH]c12 (configuration not stated) | n | 23.1µM | u | n | n | n
CN(Cc1ccccc1)C(=O)CN1C(=O)NC2(CCCCCCC2)C1=O | n | u | n | x | n | x
CCOC(=O)N1CCC(NC(=S)Nc2ccc3nc(N4CCN(CC)CC4)cc(C)c3c2)CC1 | n | u | u | n | n | n
Cc1cc(/C=C(\C#N)C(=O)Nc2ccccc2F)c(C)[nH]1 | n | n | n | n | n | n
CC(NC(=O)Oc1cccc2ccccc12)c1ccccc1 (configuration not stated) | n | 25.9µM | u | x | n | x
O=C(COc1ccc(Cl)cc1Cl)Nc1cccc(-c2ccc(N3CCOCC3)nn2)c1 | n | u | 18µM | x | n | x
SMILES | LDHA block | DT40 TDP1 no CPT | TDP1 cell CPT | Gal4-VP16 FLuc | IL-1B inflam inh | RORgamma inh
CCOC(=O)N1CCN(C(=O)C(NC(=O)c2ccc(C(C)(C)C)cc2)C(C)C)CC1 (configuration not stated) | n | 2.3µM | 8.2µM | x | n | x
COc1ccc2c(c1)OCCN(c1ccc(NC(=O)c3cccc(C)c3)cc1C(=O)O)C2 | n | x | x | x | x | x
Cc1cccc(OCC(O)Cn2c(N)nc3c2c(=O)n(C)c(=O)n3C)c1 (configuration not stated) | n | x | x | x | x | x
S=c1[nH]nc(-c2ccc3ccccc3n2)n1-c1ccccc1 | n | n | n | 2µM | n | 1.41µM
O=C(/C=C/c1ccccc1[N+](=O)[O-])c1ccc(F)cc1 | n | 18.4µM | 13µM | n[10 µM] | u | n
O=C(NC(=S)Nc1cccnc1Cl)c1ccco1 | n | n | n | n | n | u
CCc1ccc(/C=C2/SC(=S)N(CCC(=O)Nc3cccnc3)C2=O)cc1 | n | n | u | x | n | x
CCSc1ccccc1C(=O)N1CCC2(CC1)CC(=O)c1ccccc1O2 | n | 16µM | n | x | n | x
Cc1ccc(NC(=O)C(OC(=O)c2cc(C)oc2C)c2ccccc2)cc1 (configuration not stated) | n | u | n | n | n | n
Cc1ccc(-c2csc(Nc3ccccc3)n2)cc1 | n | x | x | x | x | x
CN(C1CCCCC1)S(=O)(=O)c1ccc(NC(=O)Cn2nc(-c3ccc(F)cc3)ccc2=O)cc1 | n | 21µM | u | n | n | n
Cc1nnc2ccc(N3CCC(C(=O)Nc4ccc5c(c4)OCO5)CC3)nn12 | n | x | x | x | x | x
Cc1cc(O)c(C(C)C)cc1N=Cc1cc([N+](=O)[O-])ccc1O | n | 16µM | 23µM | u | n | 10µM
Cc1cccc(C)c1NC(=O)CN1CCC(C(=O)N2CCCCCC2)CC1 | n | x | x | x | x | x
C[C@]12c3[nH]c4ccc(Cl)cc4c3CCN1C(=O)[C@@H](CC(=O)NCc1ccco1)C[C@@H]2C(=O)N1CCOCC1 | n | 21µM | 18µM | x | n | x
CCOC(=O)CCCCC(=O)c1[nH]c(=O)[nH]c1CSc1nnc2c3cc(Br)ccc3n(C)c2n1 | x | x | x | u | x | 5.01µM
CCCCCCCCSCCCCC(=O)O | n | x | x | x | x | x
CCOc1ccccc1C(=O)NC(C(=O)OCc1ccccc1C)C(C)C (configuration not stated) | n | x | x | x | x | x
Cc1cccc(NC(=O)N2CCc3c(sc4c3CCCC4)C2c2ccc(F)cc2)c1 (configuration not stated) | n | 16µM | u | x | x | x
COc1ccc(-c2c(-c3ccsc3)oc(=O)c3cc(OC)c(OC)cc23)cn1 | n | u | u | x | n | x
COC(=O)c1cc(OC)c(OC)cc1NC(=S)Nc1cccc(Cl)c1 | n | n | n | 6.3µM | u | 4µM
CC(C)(C)NC(=O)NC(=O)CSc1nc(-c2ccco2)nc2ccccc12 | n | x | x | x | x | x
O=C(CSc1ncccn1)N1CCN(C(=O)CSc2ncccn2)CC1 | n | n | n | n | n | n
N#CC(Cc1cccnc1)C(=O)Nc1cccc(Cl)c1 (configuration not stated) | n | x | x | x | x | x
CC(C)c1ccc(NC(=S)NCCc2c[nH]c3ccccc23)cc1 | n | 25.9µM | u | u | -52.8 | 10µM
CC1CN(C(=O)COc2ccc(Cl)cc2Cl)c2ccccc2NC1=O (configuration not stated) | n | x | x | x | x | x
CCN(CC)CCCNC(=O)c1cc2cc(Cl)ccc2[nH]1 | n | x | x | x | x | x

Screening results (PubChem)
